Results on 22 molecules are retold here after article PMC11062922 (Nature Chemical Biology, 2023).

Read-outs that look alike come from different tables or passages of the source.

Design in all cases: species or system human, MV4-11 + K-562 + COLO205 + SK-N-BE2 + OVCAR-8
The subject of one assay is EPHA4. As to conditions: read-out: apparent Kd, compound concentrations: 100 nM and 1000 nM (sheet 'Samples'), n = 1.
In another assay the test system is EPHA5. The note with it: read-out: apparent Kd, compound concentrations: 100 nM and 1000 nM (sheet 'Samples'), n = 1.
The test system of the next assay is EPHB2. As to conditions: read-out: apparent Kd, compound concentrations: 100 nM and 1000 nM (sheet 'Samples'), n = 1.
The test system of a further assay is EPHB4. The note with it: read-out: apparent Kd, compound concentrations: 100 nM and 1000 nM (sheet 'Samples'), n = 1.
For the next assay, the system named is PRKAG2. As to conditions: read-out: apparent Kd; compound concentrations: 100 nM and 1000 nM (sheet 'Samples'), CATDS: 4.1666716087244697E-2; n = 1.
Another assay relates to TNK1. As to conditions: read-out: apparent Kd; compound concentrations: 100 nM and 1000 nM (sheet 'Samples'), CATDS: 0.384256828153267; n = 1.
The next assay concerns TNK2. The note with it: read-out: apparent Kd, compound concentrations: 100 nM and 1000 nM (sheet 'Samples'), n = 1.
Another assay deals with CDK16. The note with it: read-out: apparent Kd, n = 1.
A further assay relates to ATM. The note with it: read-out: apparent Kd, n = 1.
Another assay deals with AURKA. As to conditions: read-out: apparent Kd; compound concentrations: 100 nM and 1000 nM (sheet 'Samples'), CATDS: 0.14578513534179899; n = 1.
The test system of another assay is STK4. The note with it: read-out: apparent Kd, n = 1.
A further assay relates to PRKACA. As to conditions: read-out: apparent Kd; compound concentrations:100 nM and 1000 nM (sheet 'Samples'); n = 1.
The subject of the next assay is MARK3. As to conditions: read-out: apparent Kd, n = 1.
The subject of a further assay is CSNK1D. The note with it: read-out: apparent Kd; compound concentrations:100 nM and 1000 nM (sheet 'Samples'); n = 1.
A further assay has as its system MAPK9. The note with it: read-out: apparent Kd, n = 1.
Another assay deals with PRKACB. As to conditions: read-out: apparent Kd; compound concentrations:100 nM and 1000 nM (sheet 'Samples'); n = 1.
A further assay deals with MAPK10. The note with it: read-out: apparent Kd, n = 1.
A further assay deals with CHEK1. As to conditions: read-out: apparent Kd; compound concentrations: 100 nM and 1000 nM (sheet 'Samples'), CATDS: 3.6585074112693398E-2; n = 1.
Where [1] appears, read: compound concentrations:100 nM and 1000 nM (sheet 'Samples').

For `Cn1cc(C2=C(c3ccc(OC[C@@H](O)CO)cc3)C(=O)NC2=O)c2ccccc21` [RO3208546-000], the potency estimated from few doses with EPHA4 (CATDS: 3.51410618583008E-2) was 1520 nM; in the assay with EPHA5 (CATDS: 3.9302113752780102E-2), 1120 nM; in the assay on EPHB2 (CATDS: 4.4288817418137498E-2), 840 nM; in the assay with EPHB4 (CATDS: 6.3567639225114006E-2) it was 415 nM; with PRKAG2, 967 nM; with TNK1, 31.7 nM. The potency estimated from few doses in the assay with TNK2 (CATDS: 6.2991293235435897E-2) was 422 nM.
As for `Cl.Nc1nc(-c2ccc3c(c2)C(=Cc2cc(Br)c(O)c(Br)c2)C(=O)N3)cs1` [GW407323A], the potency estimated from few doses in the assay with CDK16 (compound concentrations: 100 nM and 1000 nM (sheet 'Samples'), CATDS: 4.1043878899959203E-2) is 464 nM.
`NS(=O)(=O)c1ccc(N/N=C2\C(=O)Nc3ccc(-c4cnco4)cc32)cc1` [GW276655_KCGS]: in the assay with CDK16 (setting [1]), the potency estimated from few doses is 1880 nM.
As for `O=C1N=C(NCCc2cccs2)S/C1=C\c1ccc2ncccc2c1` [RO4508348-000], in the assay with ATM (compound concentrations: 100 nM and 1000 nM (sheet 'Samples'), CATDS: 0.23427621692245501), the potency estimated from few doses was 314 nM.
As to `CC(C)N1CC(=O)N(C)c2cnc(Nc3cccc(S(=O)(=O)CCN4CCOCC4)c3)nc21` [BI00009348], the potency estimated from few doses in the assay on ATM (compound concentrations: 100 nM and 1000 nM (sheet 'Samples'), CATDS: 0.21813144295739101) was 112 nM.
`COc1cccc(C2=C(c3c(C)n(C)c4ccccc34)C(=O)NC2=O)c1` [RO3300167-000]: the potency estimated from few doses in the assay with AURKA is 490 nM; in the assay with STK4 (compound concentrations: 100 nM and 1000 nM (sheet 'Samples'), CATDS: 0.12261986260266899), 646 nM.
With `CCn1c(-c2nonc2N)nc2cncc(C(=O)N3CC[C@H](N)C3)c21.Cl` [SB-772077-B], in the assay with PRKACA, the potency estimated from few doses was 790 nM.
With `Nc1nccc(-c2ccc3c(N)n[nH]c3c2)n1` [GSK1034945A], in the assay with MARK3 (setting [1]), the potency estimated from few doses is 1040 nM.
For `NS(=O)(=O)c1ccc(N/C=C2\C(=O)Nc3ccc4ncsc4c32)cc1` [GW297361X], the potency estimated from few doses in the assay on CDK16 (compound concentrations: 100 nM and 1000 nM (sheet 'Samples'), CATDS: 4.8575287587601497E-2) was 557 nM; in the assay with STK4 (compound concentrations: 100 nM and 1000 nM (sheet 'Samples'), CATDS: 4.6410579301478898E-2), 611 nM.
As to `Cc1cc(NC(=O)c2cccc(NC(=O)/C=C/CN(C)C)c2)ccc1Nc1nccc(-c2cccnc2)n1` [JNK-IN-7], the potency estimated from few doses is 273 nM in the assay on ATM (setting [1]), 1190 nM in the assay on CSNK1D and 6.45 nM with MAPK9 (setting [1]).
With `CC(C)(CO)CNC(=O)c1ccc2c(c1)/C(=N/Nc1ccc(S(N)(=O)=O)cc1)C(=O)N2` [GW301784X], the potency estimated from few doses with CDK16 (setting [1]) was 53 nM.
In the case of `Cl.Cl.NC[C@H](CC1CCCCC1)NC(=O)c1ccc(-c2ccnc3[nH]ccc23)s1.NC[C@H](CC1CCCCC1)NC(=O)c1ccc(-c2ccnc3[nH]ccc23)s1` [GSK1581428A], the potency estimated from few doses was 31 nM in the assay on PRKACA and 49.7 nM in the assay with PRKACB.
Take `COc1cc[nH]c1/C=C1\C(=O)Nc2ccc(F)c(C#C[C@@H](O)[C@@H](N)[C@@H](C)O)c21` [RO0283120-000]: the potency estimated from few doses with CDK16 (setting [1]) was 235 nM; with MAPK10 (setting [1]) it was 654 nM; with MAPK9 (setting [1]), 321 nM; with MARK3 (setting [1]) it was 528 nM; in the assay on STK4 (setting [1]), 765 nM.
Turning to `CNCC1CCn2c(c(C3=C(c4cn(C)c5ccccc45)C(=O)NC3=O)c3ccccc32)C1` (stereo not drawn) [RO0318676-000], the potency estimated from few doses in the assay with CHEK1 is 754 nM; in the assay with EPHA4 (CATDS: 2.83796334007482E-2), 1680 nM; in the assay with EPHB2 (CATDS: 2.91102387203203E-2) it was 1530 nM; with EPHB4 (CATDS: 3.3476248277138E-2) it was 973 nM; in the assay on TNK2 (CATDS: 3.7292246432418498E-2), 715 nM.
Consider `COc1cc[nH]c1/C=C1\C(=O)Nc2ccc([N+](=O)[O-])c(N3CC[C@@H](O)C3)c21` [RO0504985-000], for which the potency estimated from few doses in the assay with CDK16 (compound concentrations: 100 nM and 1000 nM (sheet 'Samples'), CATDS: 3.96360486889639E-2) is 697 nM; in the assay with MAPK10 (compound concentrations: 100 nM and 1000 nM (sheet 'Samples'), CATDS: 3.16649097319332E-2), 1540 nM; in the assay on MAPK9 (compound concentrations: 100 nM and 1000 nM (sheet 'Samples'), CATDS: 2.9417077034867501E-2), 2110 nM.
Turning to `CNc1nccc(-c2ccc3c(N)n[nH]c3c2)n1` [GSK2206003A], in the assay with MARK3 (compound concentrations: 100 nM and 1000 nM (sheet 'Samples'), CATDS: 5.1673366030294897E-2), the potency estimated from few doses is 1410 nM.
As for `NS(=O)(=O)c1ccc(NC=C2C(=O)Nc3ccc4ncsc4c32)cc1` [GW589933X], the potency estimated from few doses in the assay on CDK16 (compound concentrations: 100 nM and 1000 nM (sheet 'Samples'), CATDS: 3.8979394521984997E-2) is 193 nM; in the assay on STK4 (compound concentrations: 100 nM and 1000 nM (sheet 'Samples'), CATDS: 3.75205363662858E-2) it was 208 nM.
As for `Cl.Cn1cc(C2=C(c3c4n(c5ccccc35)CCNC4)C(=O)NC2=O)c2ccccc21` [RO0318365-001], the potency estimated from few doses in the assay on EPHA5 (CATDS: 5.66388945901121E-2) is 1210 nM.
Consider `Cc1occc1-c1nc(N)c(OC[C@@H](N)Cc2c[nH]c3ccccc23)cc1-c1cc2c(C)n[nH]c2cn1` [GSK1660450B], for which the potency estimated from few doses in the assay on CSNK1D was 452 nM; in the assay with MARK3 (setting [1]), 1250 nM; in the assay with PRKACA, 8.55 nM; in the assay on PRKACB, 18.6 nM; in the assay on STK4 (setting [1]), 105 nM.
Take `CCC(CC)(CC)n1cnc2c(N)ncnc21` [SKF-97620]: the potency estimated from few doses with ATM (compound concentrations: 100 nM and 1000 nM (sheet 'Samples'), CATDS: 0.160358426493935) was 43.6 nM.
Turning to `CN(C)c1ccc2c(c1)/C(=C/Nc1ccc(S(N)(=O)=O)cc1)C(=O)N2` [GW416469X], in the assay with STK4 (compound concentrations: 100 nM and 1000 nM (sheet 'Samples'), CATDS: 7.4915408427864094E-2), the potency estimated from few doses is 1510 nM.
As for `NS(=O)(=O)c1cccc(-c2ccc3c(NC(=O)C4CC4)n[nH]c3c2)c1` [SB-741905], the potency estimated from few doses with ATM (compound concentrations: 100 nM and 1000 nM (sheet 'Samples'), CATDS: 0.31609765928995098) is 205 nM.
